High-throughput results (PubChem BioAssay)
An excerpt weighted towards active compounds, which were near 3.5% of everything screened.
mHTT-CaM PPI inh = mutant huntingtin-calmodulin interaction inhibitors – biochemical, AlphaScreen, primary screen; 190,000 compounds, 3.6% hits; AlphaScreen His-mHTT/GST-CaM binding, luminescence; AID 1671202, 2021; inhibition, % at 15 µM; P42858;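 note: 0% = both proteins with DMSO and 100% = one protein alone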
Pf apPOL inh = Pf-apPOL inhibitors, biochemical, fluorescence; Plasmodium falciparum apicoplast DNA polymerase (apPOL); Recombinant Pf-apPOL, molecular beacon fluorescence, 1.5 h; inhibition, % at 10 µM; 210,000 compounds, 0.25% hits
The depositor's hits bear a star. Cut-off read from the data, not from the text of the source: active = inhibition above about 50%; inactive = the rest.

For O[C@H]1C[C@H](c2ccccc2)N(CC2CCCCC2)C[C@@H]1n1cc(-c2ccc(F)cc2)nn1 the results were mHTT-CaM PPI inh 55.0* and Pf apPOL inh 0.6.
`CCC(Sc1nnc(N)s1)C(=O)Nc1ccc(C(C)=O)cc1` (stereo unspecified) gave mHTT-CaM PPI inh -2.4 and Pf apPOL inh -3.4.
For CCc1ccc(N2C(=O)NC3CC2(C)Oc2ccc(Cl)cc23)cc1 (stereo unspecified) the results were mHTT-CaM PPI inh 37.0 and Pf apPOL inh 4.4.
Screening O=C(c1ccccc1)N1CCCC2(CC(c3ccc(Cl)cc3)=CO2)C1 (stereo unspecified) returned mHTT-CaM PPI inh 100.1* and Pf apPOL inh 0.3.
For O=C(Nc1ccccc1)N1CCC(n2c(-c3ccco3)nc3cccnc32)C1 (stereo unspecified) the results were mHTT-CaM PPI inh 0.8 and Pf apPOL inh 0.1.
For Fc1ccccc1-c1nc(NCc2ccco2)c2ccccc2n1 the results were mHTT-CaM PPI inh 5.2 and Pf apPOL inh -6.3.
Cc1ccc(NC(=O)c2sc3ccccc3c2Cl)cc1[N+](=O)[O-] was read as mHTT-CaM PPI inh 4.3 and Pf apPOL inh -11.9.
Screening CCc1ccc(N2C(=O)NC3CC2(C)Oc2ccc(Br)cc23)cc1 (stereo unspecified) returned mHTT-CaM PPI inh 4.0 and Pf apPOL inh -5.6.
O=C(NCC1CCN(S(=O)(=O)C2CC2)CC1)c1cnc2ccccc2n1 was read as mHTT-CaM PPI inh -8.3 and Pf apPOL inh -4.5.
For COc1ccc(F)cc1S(=O)(=O)N1CC2CC(NC(=O)c3cccs3)C1C2 (stereo unspecified) the results were mHTT-CaM PPI inh 11.0 and Pf apPOL inh -6.8.
Cc1nn(-c2cccc(Cl)c2)c2c1C(c1ccncc1)C(C#N)=C(N)O2 (stereo unspecified) was read as mHTT-CaM PPI inh 17.0 and Pf apPOL inh -6.1.
COc1ccc(-c2c(C)oc3cc(O)ccc3c2=O)cc1 was read as mHTT-CaM PPI inh -5.4 and Pf apPOL inh 62.3*.
Screening COc1cc(OC)cc(C2=Cc3ccccc3C(CC(=O)c3ccco3)N2c2ccc(-c3cncnc3)cc2)c1 (stereo unspecified) returned mHTT-CaM PPI inh 97.3* and Pf apPOL inh -6.1.
`O=C(O)c1ccccc1Nc1cc(N2CCOCC2)c2noc3c2c1C(=O)c1ccccc1-3` gave mHTT-CaM PPI inh 43.0 and Pf apPOL inh -4.8.
For CC(=O)C1=C(C)Nc2sc(C(=O)c3cccc([N+](=O)[O-])c3)c(N)c2C1c1cccnc1 (stereo unspecified) the results were mHTT-CaM PPI inh 56.6* and Pf apPOL inh 0.2.
`O=c1oc2ccc(Cl)cc2cc1-c1nc2ccccc2[nH]1` gave mHTT-CaM PPI inh -4.0 and Pf apPOL inh 0.3.
`COCCCNC(=O)CN1C(=O)/C(=C/c2ccc(C(F)(F)F)cc2)Sc2ccccc21` gave mHTT-CaM PPI inh 56.0* and Pf apPOL inh 0.4.
For Cc1cccc(CN2CCCn3nc(C(=O)NCc4cccs4)cc3C2=O)c1 the results were mHTT-CaM PPI inh 6.3 and Pf apPOL inh -0.5.
Screening Cc1ccc(N(C(=O)COc2ccc(F)cc2)C2C=CS(=O)(=O)C2)cc1 (stereo unspecified) returned mHTT-CaM PPI inh 2.4 and Pf apPOL inh -4.7.
`CCc1cc2c(=O)c(-c3ccc4c(c3)OCO4)c(C(F)(F)F)oc2c(CN(C)C)c1O` gave mHTT-CaM PPI inh 0.0 and Pf apPOL inh 3.8.
Screening Cc1ccc(C2CC(C(F)(F)F)n3nc(C(=O)Nc4ccc5c(c4)OCO5)cc3N2)cc1 (stereo unspecified) returned mHTT-CaM PPI inh 18.0 and Pf apPOL inh 0.1.
For O=[N+]([O-])c1c(Nc2ccccc2O)ncnc1Nc1ccccc1O the results were mHTT-CaM PPI inh 69.0* and Pf apPOL inh -2.2.
Screening Clc1cc(-c2ccccn2)nc(-c2ccccn2)c1 returned mHTT-CaM PPI inh 75.5*.
Screening CS(=O)(=O)N1CCC(CNC(=O)c2ccco2)CC1 returned mHTT-CaM PPI inh -5.1 and Pf apPOL inh -9.5.
O=C(c1cccc(Cl)c1)N1CCC(Cc2nnc(-c3ccccc3)o2)CC1 was read as mHTT-CaM PPI inh 4.8 and Pf apPOL inh 1.0.
`COc1ccc(N2CCN(Cc3cnoc3-c3ccccc3)CC2)cc1` gave mHTT-CaM PPI inh 57.2* and Pf apPOL inh -9.8.
`Cc1nc2ccc(N(C)C)cc2s1` gave mHTT-CaM PPI inh 13.1 and Pf apPOL inh -6.6.
For Cc1ccc(C2Nc3ccc4ncccc4c3C3=C2C(=O)CCC3)cc1 (stereo unspecified) the results were mHTT-CaM PPI inh 1.0 and Pf apPOL inh -7.1.
For Cc1ccnc(NC(c2ccc([N+](=O)[O-])cc2)c2ccc3cccnc3c2O)c1 (stereo unspecified) the results were mHTT-CaM PPI inh 99.8* and Pf apPOL inh -8.4.
Screening Cc1ccc(C(=O)N2CCC(n3c(-c4ccco4)nc4cccnc43)C2)cc1F (stereo unspecified) returned mHTT-CaM PPI inh 72.0* and Pf apPOL inh -1.0.
